Consider eight compounds from PubChem BioAssay (Tox21).

Records with an inconclusive call do not appear. Active and inactive are the calls of the source. Unless noted, calls come from the whole dose curve; as a rule, active = well fitted curve in the direction sought with a large enough effect in the repeat runs; inconclusive = weak or mixed curves; inactive = no such curve, though single readings can be large; an effect the other way counts as inactive or inconclusive.

The nature of experiment [1]: qHTS assay to identify small molecule antagonists of the androgen receptor (AR) signaling pathway using the MDA cell line in the presence of 0.5 nM R1881 - cell viability counter screen (AID 1259242). Note: nearly all actives have a fitted effect of over 45% in size. The method, boiled down:
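Concentration-response screen of compounds for toxicity in MDA-kb2 reporter cells: 16 hr at 37C with 0.5 nM R1881, endpoint live-cell protease fluorescence measured in the reporter wells.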

The nature of experiment [2]: qHTS assay to identify small molecule HDAC inhibitors - cell viability counter screen (AID 1259365). Note: series mostly up to about 92 µM; nearly all actives have a fitted effect of over 50% in size. The method, boiled down:
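To flag cytotoxic hits, 1,500 wild-type HCT-116 cells per well, plated the day before, receive test compounds for 2hr at 37 C before CellTiter-Glo reagent and a luminescence read.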

Experiment [3] in a line: qHTS assay to identify small molecule agonists of the sonic hedgehog signaling (Shh) pathway - cell viability counter screen (AID 1259366). Note: nearly all actives have a fitted effect of over 50% in size. Note: potency is the fitted concentration of half-maximal effect. Summed up:
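Fluorescence from CellTiter-Fluor reports live cells in this counter screen. NIH/3T3-derived Gli1-Luc reporter cells receive test compounds for 24hr at 37C; reagent goes in at 23hr.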

Experiment [4] in a line: qHTS assay to identify small molecule antagonists of the sonic hedgehog signaling (Shh) pathway - cell viability counter screen (AID 1259367). Note: nearly all actives have a fitted effect of over 55% in size. Summed up:
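Conditioned medium drove Shh signaling in 3T3 Gli1-Luc cells exposed to compounds at 37C and 5% CO2. Viability was determined from CellTiter-Fluor fluorescence, with reagent incubated 1 hr after 23 hr of treatment.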
For orientation: Quantitative high-throughput screening tests each substance at several concentrations.

A short description of experiment [5]: qHTS assay to identify small molecule agonists of the sonic hedgehog signaling (Shh) pathway (AID 1259368; calls by dose curve;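 note: NIH/3T3-derived 3T3Gli1-Luc cells carrying a stable Gli1-driven firefly luciferase reporter; series mostly up to about 92 µM; nearly all actives have a fitted effect of over 15% in size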). Summed up: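 Hedgehog pathway agonism scored by increased firefly luciferase luminescence in 3T3Gli1-Luc cells treated 24 hr at 37 C; detection used a 30 min room-temperature reagent incubation.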
Experiment [6] can be described thus: qHTS assay to identify small molecule antagonists of the sonic hedgehog signaling (Shh) pathway (AID 1259369; calls by dose curve; note: nearly all actives have a fitted effect of over 45% in size). Summed up:
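NIH/3T3 stable Gli1-Luc clone, 2,000 cells/well, 4hr settle; cpd + conditioned medium 24hr; Luc reagent 30min RT; luminescence.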

Experiment [7] has as its target Estrogen receptor beta (Homo sapiens) (UniProt Q92731). Put plainly: qHTS assay to identify small molecule agonists of the estrogen receptor beta (ER-beta) signaling pathway (AID 1259377; active = well fitted activation curve with a large enough effect in the signal ratio in the repeat runs, not every such curve was filed as active; the % refers to the signal ratio). Summed up: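 Screening used GripTite ER-beta-UAS-bla cells held in 2% charcoal-stripped FBS medium. After overnight (16 hr) compound incubation at 37C, beta-lactamase activity was detected with a FRET substrate by fluorescence.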

Experiment [8] has the same target. Put plainly: qHTS assay to identify small molecule antagonists of the estrogen receptor beta (ER-beta) signaling pathway (AID 1259378; active = well fitted inhibition curve with a large enough effect in the signal ratio in the repeat runs, not every such curve was filed as active; the % refers to the signal ratio; note: potency is the fitted concentration of half-maximal effect). Summed up:
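ER-beta-UAS-bla HEK293T (GripTite) cells in 2% charcoal-stripped FBS medium were preincubated 6 hr at 37C, dosed with compound, then stimulated with 1 nM E2 (final) for 16 hr; beta-lactamase reporter read by B/G FRET fluorescence after 2 hr substrate loading.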

Experiment [9] can be described thus: qHTS assay to identify small molecule agonists of the androgen receptor (AR) signaling pathway in the presence of an antagonist - cell viability counter screen (AID 1259379). Note: nearly all actives have a fitted effect of over 25% in size. Note: potency is the fitted concentration of half-maximal effect. The method, boiled down:
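MDA-kb2 viability measured by CellTiter-Fluor fluorescence in the same wells as the luciferase signal; nilutamide 3.0uM final; 15-point compound titration; 16 hr at 37C.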

Experiment [10] can be described thus: qHTS assay to identify small molecule agonists of the estrogen receptor beta (ER-beta) signaling pathway - cell viability counter screen (AID 1259380). Note: nearly all actives have a fitted effect of over 30% in size. Summed up:
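Measured: luminescence from CellTiter-Glo after 30 min at room temperature, added to wells already read for the LiveBLAzer FRET reporter (2 hr substrate); ER-beta-UAS-bla HEK293T cells had 16 hr compound treatment at 37C, 5% CO2.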

The nature of experiment [11]: qHTS assay to identify small molecule antagonists of the estrogen receptor beta (ER-beta) signaling pathway - cell viability counter screen (AID 1259382). Note: series mostly up to about 92 µM; nearly all actives have a fitted effect of over 55% in size. The method, boiled down: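 Readout: luminescence, CellTiter-Glo, same wells as bla assay. System: ER-beta-UAS-bla GripTite HEK293T, 2% charcoal-stripped FBS. Exposure: compounds plus 1nM 17-beta-estradiol, 16 hr, 37C.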

Experiment [12] can be described thus: qHTS assay to identify small molecule agonists or antagonists of the thyroid stimulating hormone receptor (TSHR) signaling pathway - wild type cell line counter screen (AID 1259384; calls by dose curve). The method, boiled down:
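Wild-type HEK293 cells were plated 18 h at 37 C/5% CO2, pin-dosed with compound plus Ro20-1724 medium, held 30 min at room temperature, then given cAMP-d2 and anti-cAMP-cryptate; fluorescence was read after 1 h. Fifteen concentrations, triplicate.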

Experiment [13] has as its target Thyrotropin receptor (Homo sapiens) (UniProt P16473). Briefly: qHTS assay to identify small molecule antagonists of the thyroid stimulating hormone receptor (TSHR) signaling pathway (AID 1259385; calls by dose curve; note: nearly all actives have a fitted effect of over 20% in size). The method, boiled down:
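TSHR-HEK293 cells were plated and held 18 h at 37C/5% CO2, then given compound plus Ro20-1724 and stimulated with TSH at 1.5 ng/mL final. After 30 min at room temperature, cAMP was detected with cAMP-d2/anti-cAMP-cryptate (1 h) by fluorescence.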

Experiment [14] can be described thus: qHTS assay to identify small molecule agonists of the estrogen receptor alpha (ER-alpha) signaling pathway in the presence of an antagonist - cell viability counter screen (AID 1259386).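 Note: series mostly up to about 92 µM; cells exposed to compounds for 22 h at 37 °C before the viability read; nearly all actives have a fitted effect of over 30% in size.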 The method, boiled down: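 The test measures whether compounds kill ER-alpha reporter cells (VM7Luc4E2) under antagonist co-treatment (ICI-182,780, 10.0nM). Fluorescence from CellTiter-Fluor is read after a 22hr exposure.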

Experiment [15] can be described thus: qHTS assay to identify small molecule HDAC inhibitors (AID 1259364).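 Note: wild-type HCT-116 cells with endogenous class I/II HDAC activity; top concentration of the series differs between compounds; nearly all actives have a fitted effect of over 45% in size.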 The method, boiled down: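 Screening used wild-type human colon HCT-116 cells incubated overnight, dosed with compounds for 2 hours, and assayed with a homogeneous luminogenic HDAC I/II reagent for 30 minutes at room temperature.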
In experiment [16] the target is Androgen receptor (Homo sapiens) (UniProt P10275). Briefly: qHTS assay to identify small molecule antagonists of the androgen receptor (AR) signaling pathway using the MDA cell line in the presence of 0.5 nM R1881 (AID 1259243). Note: nearly all actives have a fitted effect of over 50% in size. The method, boiled down: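 With R1881 held at 0.5 nM (final), compound effects on MMTV-luciferase expression in MDA-kb2 cells were scored by luminescence after a 16 hr, 37C incubation.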

Experiment [17] concerns the target Estrogen receptor (Homo sapiens) (UniProt P03372). Briefly: qHTS assay to identify small molecule antagonists of the estrogen receptor alpha (ER-alpha) signaling pathway using the BG1 cell line in the presence of 0.1 nM 17-beta-estradiol (AID 1259244). Note: nearly all actives have a fitted effect of over 50% in size. Summed up:
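Compounds were tested against 0.1 nM (final) 17beta-estradiol in VM7Luc4E2 cells, which express full-length ER-alpha and an ERE-luciferase reporter; luminescence was recorded following 22 h exposure.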

Experiment [18] deals with Androgen receptor (Homo sapiens) (UniProt P10275). Briefly: qHTS assay to identify small molecule agonists of the androgen receptor (AR) signaling pathway in the presence of an antagonist (AID 1259381; calls by dose curve; note: nearly all actives have a fitted effect of over 15% in size). Summed up: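 Luminescent ONE-Glo read, 30min at room temperature, follows 16hr compound exposure (15 concentrations) of MDA-kb2 cells at 37C, 0% CO2, with nilutamide added at 3.0uM final.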

For experiment [19], the target named is Estrogen receptor (Homo sapiens) (UniProt P03372). Put plainly: qHTS assay to identify small molecule agonists of the estrogen receptor alpha (ER-alpha) signaling pathway in the presence of an antagonist (AID 1259383; calls by dose curve; note: top concentration of the series differs between compounds; nearly all actives have a fitted effect of over 15% in size). The method, boiled down: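 Quantitative HTS confirmation: compounds titrated at 15 concentrations onto estrogen-deprived VM7Luc4E2 cells carrying a four-ERE luciferase construct, with ICI-182,780 present at 10.0nM final. Signal is luminescence after 22hr exposure.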
Sequence of Estrogen receptor (Homo sapiens) (P03372 whole entry, looked up): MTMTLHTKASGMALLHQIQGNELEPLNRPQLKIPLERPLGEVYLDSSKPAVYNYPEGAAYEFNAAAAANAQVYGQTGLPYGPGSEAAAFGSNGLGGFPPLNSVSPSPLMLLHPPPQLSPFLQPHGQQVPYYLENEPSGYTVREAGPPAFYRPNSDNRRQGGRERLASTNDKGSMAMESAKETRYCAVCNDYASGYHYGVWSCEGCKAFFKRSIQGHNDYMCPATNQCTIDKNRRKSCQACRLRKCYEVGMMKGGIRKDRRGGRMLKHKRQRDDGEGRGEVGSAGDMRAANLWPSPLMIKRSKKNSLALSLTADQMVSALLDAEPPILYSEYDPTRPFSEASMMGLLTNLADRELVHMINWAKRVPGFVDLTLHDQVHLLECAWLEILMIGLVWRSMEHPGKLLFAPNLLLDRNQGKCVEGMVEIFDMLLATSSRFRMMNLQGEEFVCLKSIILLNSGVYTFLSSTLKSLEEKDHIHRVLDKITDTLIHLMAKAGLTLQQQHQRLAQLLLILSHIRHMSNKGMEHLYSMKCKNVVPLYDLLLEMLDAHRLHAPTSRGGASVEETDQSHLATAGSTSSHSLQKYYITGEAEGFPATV

Sequence of Thyrotropin receptor (Homo sapiens) (P16473 whole entry, looked up): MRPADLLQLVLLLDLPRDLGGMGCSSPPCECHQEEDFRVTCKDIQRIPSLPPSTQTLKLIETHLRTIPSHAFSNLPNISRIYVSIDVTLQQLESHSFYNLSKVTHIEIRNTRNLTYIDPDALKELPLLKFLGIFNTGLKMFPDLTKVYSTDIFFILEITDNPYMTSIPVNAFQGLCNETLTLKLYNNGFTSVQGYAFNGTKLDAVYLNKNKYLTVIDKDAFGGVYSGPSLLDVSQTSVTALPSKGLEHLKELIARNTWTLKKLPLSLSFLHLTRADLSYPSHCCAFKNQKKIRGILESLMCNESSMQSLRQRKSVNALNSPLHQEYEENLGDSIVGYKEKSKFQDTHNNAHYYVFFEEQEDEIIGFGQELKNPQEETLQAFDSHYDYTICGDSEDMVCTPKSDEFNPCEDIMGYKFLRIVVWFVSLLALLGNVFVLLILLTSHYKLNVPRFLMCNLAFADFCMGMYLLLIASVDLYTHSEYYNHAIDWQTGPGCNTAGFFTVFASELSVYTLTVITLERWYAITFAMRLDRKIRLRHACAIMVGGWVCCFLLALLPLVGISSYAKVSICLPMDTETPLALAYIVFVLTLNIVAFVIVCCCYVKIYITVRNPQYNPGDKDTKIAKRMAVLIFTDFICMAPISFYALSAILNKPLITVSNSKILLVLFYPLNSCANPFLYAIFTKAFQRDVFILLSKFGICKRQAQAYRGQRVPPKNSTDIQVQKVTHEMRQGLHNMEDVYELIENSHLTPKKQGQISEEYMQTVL
Sequence of Estrogen receptor beta (Homo sapiens) (Q92731 whole entry, looked up): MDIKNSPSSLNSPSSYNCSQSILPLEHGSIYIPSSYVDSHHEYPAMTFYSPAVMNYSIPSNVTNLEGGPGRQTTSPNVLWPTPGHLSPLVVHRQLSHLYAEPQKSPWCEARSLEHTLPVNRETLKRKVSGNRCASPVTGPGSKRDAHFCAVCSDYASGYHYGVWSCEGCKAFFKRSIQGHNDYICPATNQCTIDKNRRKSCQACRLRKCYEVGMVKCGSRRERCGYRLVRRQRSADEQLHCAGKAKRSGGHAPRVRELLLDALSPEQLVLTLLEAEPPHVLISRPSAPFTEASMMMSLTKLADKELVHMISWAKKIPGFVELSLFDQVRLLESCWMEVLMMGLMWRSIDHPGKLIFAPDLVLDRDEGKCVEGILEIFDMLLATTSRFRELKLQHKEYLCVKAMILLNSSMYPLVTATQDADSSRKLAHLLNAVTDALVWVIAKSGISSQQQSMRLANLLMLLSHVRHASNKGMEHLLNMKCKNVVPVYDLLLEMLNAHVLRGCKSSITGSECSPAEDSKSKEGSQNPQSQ
Sequence of Androgen receptor (Homo sapiens) (P10275 whole entry, looked up): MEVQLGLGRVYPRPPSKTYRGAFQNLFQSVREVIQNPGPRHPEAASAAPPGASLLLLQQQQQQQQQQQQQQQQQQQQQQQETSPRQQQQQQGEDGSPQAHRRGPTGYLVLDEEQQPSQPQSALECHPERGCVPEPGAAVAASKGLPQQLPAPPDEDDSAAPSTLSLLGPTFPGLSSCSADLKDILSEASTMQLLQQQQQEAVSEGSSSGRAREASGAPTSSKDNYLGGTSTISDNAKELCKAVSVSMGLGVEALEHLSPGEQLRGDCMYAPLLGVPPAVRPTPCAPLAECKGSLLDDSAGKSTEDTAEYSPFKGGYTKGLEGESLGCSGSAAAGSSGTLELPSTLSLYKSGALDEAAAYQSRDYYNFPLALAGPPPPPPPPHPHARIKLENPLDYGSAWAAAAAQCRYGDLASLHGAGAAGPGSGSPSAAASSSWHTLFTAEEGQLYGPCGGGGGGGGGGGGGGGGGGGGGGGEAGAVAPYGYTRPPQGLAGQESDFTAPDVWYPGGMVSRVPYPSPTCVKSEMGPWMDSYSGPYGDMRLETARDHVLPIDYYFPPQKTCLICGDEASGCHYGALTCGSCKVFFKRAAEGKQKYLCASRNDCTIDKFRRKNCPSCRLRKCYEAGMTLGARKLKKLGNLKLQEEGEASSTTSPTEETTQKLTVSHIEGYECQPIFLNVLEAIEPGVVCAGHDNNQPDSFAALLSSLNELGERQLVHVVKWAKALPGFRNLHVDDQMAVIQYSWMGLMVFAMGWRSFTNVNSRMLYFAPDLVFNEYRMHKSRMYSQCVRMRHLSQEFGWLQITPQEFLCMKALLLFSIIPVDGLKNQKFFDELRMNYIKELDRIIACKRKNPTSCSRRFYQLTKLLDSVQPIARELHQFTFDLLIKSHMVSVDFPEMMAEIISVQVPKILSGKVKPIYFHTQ

On to `N#CC(O)c1ccccc1` (stereo not drawn), for which the result in experiment [1], in [2], in experiment [5] and in [7] was inactive. Besides, the Potency entry in experiment [3], in experiment [4], in [6], in experiment [8], in experiment [9] and in experiment [10] was “inactive” throughout. The Potency result in experiment [11], in [12], in experiment [13] and in [14] was “inactive” in each case.

Regarding `C[C@]1(O)CC[C@H]2[C@@H]3CCC4=CC(=O)CC[C@]4(C)[C@@]3(F)[C@@H](O)C[C@@]21C`, the result in [1], in experiment [2] and in experiment [5] was inactive. The Potency result in experiment [15], in experiment [3], in experiment [4], in experiment [9], in experiment [11] and in experiment [12] was “inactive” in each case. The Potency result in experiment [13] and in experiment [14] was “inactive” each time.

Turning to `O=C(Nc1ccccc1)N(Cc1ccc(Cl)cc1)C1CCCC1`, the outcome in [1], in [2], in experiment [5] and in experiment [7] was inactive. Also, the Potency entry in experiment [15], in [11], in [12] and in [13] was “inactive” each time. In addition, the Potency in experiment [8] was 24.3 µM (active); in [9] it was 68.6 µM (active).

Consider `CC1CCC(=O)O1` (stereo not drawn), for which the outcome in experiment [1], in [2] and in experiment [5] was inactive. Also, the Potency result in experiment [15], in [3], in [4], in experiment [6], in experiment [9] and in experiment [10] was “inactive” each time. For the same compound, the Potency entry in experiment [11], in experiment [12], in [13] and in experiment [14] was “inactive” each time.

In the case of `CCOP(=S)(OCC)Oc1ncn(-c2ccccc2)n1`, the Potency entry in [16], in experiment [17], in experiment [15], in [3], in [6] and in [8] was “inactive” throughout. Further, the Potency entry in experiment [9], in experiment [18], in [11], in experiment [19], in [12] and in [13] was “inactive” each time. Further, in [14], the Potency entry was “inactive”. Further, the compound was called inactive in experiment [2], in [5] and in experiment [7].

With `COc1cccc(C(=O)NN(C(=O)c2cc(C)cc(C)c2)C(C)(C)C)c1C`, the outcome in experiment [1], in [2], in [5] and in experiment [7] was inactive. For the same compound, the Potency result in [15], in experiment [6], in experiment [8], in [9], in experiment [10] and in experiment [11] was “inactive” in each case. The Potency result in experiment [12] and in experiment [13] was “inactive” each time. Moreover, the Potency in experiment [3] is 13.7 µM (active).

Turning to `CC1CCCCC1NC(=O)Nc1ccccc1` (stereo not drawn), the result in [1], in [2], in [5] and in experiment [7] was inactive. Besides, the Potency result in [3], in experiment [4], in experiment [6], in experiment [8], in experiment [9] and in experiment [10] was “inactive” each time. For the same compound, the Potency result in experiment [11], in [19], in experiment [12], in experiment [13] and in experiment [14] was “inactive” in each case.

`COCC(=O)N(c1c(C)cccc1C)N1CCOC1=O`: the result in [1], in experiment [2] and in experiment [5] was inactive. For the same compound, the Potency entry in experiment [15], in experiment [3], in [4], in experiment [6], in experiment [9] and in experiment [10] was “inactive” in each case. Besides, the Potency result in experiment [11] and in experiment [14] was “inactive” in each case.
